ERa coact pot = enhances coactivator binding to human estrogen receptor alpha; P03372; TR-FRET ERalpha-LBD/SRC-Cy5 coactivator binding, 2 h; 100 = basal binding, no effect; coactivator binding (% of control), % at 25.6 µM; 86,000 tested, 1.3% active; AID 639; in the data active means activity above about 200%;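 further: binding measured in presence of low estradiol as agonist stimulus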
Mac1 fbg inh = blocks human CD11b/CD18 adhesion to fibrinogen; P05107+P11215; K562 CD11b/CD18 adhesion to fibrinogen, ATPlite luminescence; Mn2+ added to activate the integrin; inhibition, % at 10 µM; 93,000 tested, 0.54% active;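 active means primary inhibition of 50% or more at 10 µM, then 40% or more on retest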
ERa coact inh = blocks coactivator binding to human estrogen receptor alpha; 86,000 tested, 1.7% active; TR-FRET ER-alpha LBD / SRC-1 peptide, estradiol-bound; P03372; inhibition, % at 25.6 µM; in the data active means inhibition above about 50%
CD11b adhes enh = increases human CD11b/CD18 adhesion to fibrinogen | P05107+P11215 | K562 CD11b/CD18 adhesion to fibrinogen, ATPlite luminescence | activation, % at 10 µM | 93,000 tested, 0.07% active;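 active means 10 µM primary screen giving 50% or more activity, confirmed by 40% or more on retest at that dose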
ERb SRC1 inh = ER-beta (human) coactivator binding inhibition; TR-FRET ER-beta LBD / SRC1-Cy5 peptide binding; receptor agonist-loaded with 1 µM estradiol; AID 633; inhibition, % at 25.6 µM; 86,000 tested, 1.3% active; Q92731;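 active means compounds whose percent inhibition of the receptor-coactivator binding signal exceeds about 50% in the single-dose screen, limit read from the data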
Large screens that a line does not name were inactive; [ ] = another dose, or the depositor's remark. In the library only some 3.1% were active in any assay of this set; here they are far more common.

CN(C)c1ncc(C2=C(Cl)C(=O)C(N3CCCC3)=C(Cl)C2=O)s1	ERa coact inh 97[fluorescence artefact?], ERb SRC1 inh 94[fluorescence artefact?] (no result: Mac1 fbg inh, CD11b adhes enh)
Cc1cccc(NC(=O)c2cnc3n(c2=O)CCS3)c1	none (no result: Mac1 fbg inh, CD11b adhes enh)
CCOC(=O)C(C)Sc1nnc(NC(=O)c2cccc([N+](=O)[O-])c2C)s1 (centres undefined)	none (no result: ERa coact pot, ERa coact inh, ERb SRC1 inh)
CC(=O)Nc1nonc1-c1nc2ccccc2n1CC1CC1	none
O=C(COc1ccc(Cl)cc1)Nc1nc(-c2ccc(S(=O)(=O)N3CCOCC3)cc2)cs1	ERa coact pot 275[fluorescence artefact?]
O=C(NNC(=O)c1ccccc1Br)c1cccc(Cl)c1	none (no result: ERa coact pot, ERa coact inh, ERb SRC1 inh)
NC(=S)n1[nH]c(-c2ccc([N+](=O)[O-])cc2)c(N=Nc2ccc(O)cc2)c1=O	ERa coact inh 92
CCCN(CC1CC1)C(=S)Nc1ccc(Oc2ccccc2)cc1	none (no result: ERa coact pot, ERa coact inh, ERb SRC1 inh)
COc1ccc(S(=O)(=O)N(C(C)=O)c2ccc(OC(C)=O)c3ccccc23)cc1[N+](=O)[O-]	none (no result: ERa coact pot, ERa coact inh, ERb SRC1 inh)
Clc1ccc(SCc2cn3ccsc3n2)cc1	ERa coact pot 366[fluorescence artefact?]
CNC(=S)SCCOc1ccccc1C	none (no result: ERa coact pot, ERa coact inh, ERb SRC1 inh)
COc1ccc(C(c2nnnn2Cc2cccs2)N2CCN(c3ccccc3F)CC2)cc1 (centres undefined)	none
O=c1c2c3nc4ccccc4nc3n(-c3cccc(F)c3)c2ncn1Cc1ccc2c(c1)OCO2	ERa coact inh 82[fluorescence artefact?], ERb SRC1 inh 61[fluorescence artefact?]
CCCc1n[nH]c2c1/C(=N\O)CCC2	none
O=c1[nH]c2cc3c(cc2cc1C(c1nnnn1C1CCCCC1)N1CCSCC1)OCCO3 (centres undefined)	ERa coact pot 254[fluorescence artefact?] (no result: Mac1 fbg inh, CD11b adhes enh)
CC(C)c1ccc(C(=O)CC2(O)C(=O)N(CN3CCOCC3)c3ccccc32)cc1 (centres undefined)	none
COc1ccccc1-n1c(SCC(=O)NC2CCCCC2)nc2c(c1=O)SCC2	ERa coact pot 697
CC(C)(C)c1csc(NC(=O)c2ccc3nccnc3c2)n1	none
CCCOC(=O)c1sc2nc3c(cc2c1N)C(=O)CCC3	none
Cn1cc([N+](=O)[O-])c(C(=O)N/N=C/c2ccc([N+](=O)[O-])cc2)n1	none (no result: ERa coact pot, ERa coact inh, ERb SRC1 inh)
CCOC(=O)C(C)Sc1nnc(NC(=O)c2ccc(C)c([N+](=O)[O-])c2)s1 (centres undefined)	Mac1 fbg inh 66 (no result: ERa coact pot, ERa coact inh, ERb SRC1 inh)
CC(C)NC(=O)CSc1nc(Cc2cccs2)nc2ccccc12	none (no result: ERa coact pot, ERa coact inh, ERb SRC1 inh)
COc1ccc(NC(=O)C2=C(C)C(=O)OC23CCC(C)CC3)c(OC)c1 (centres undefined)	none
CN(CC(=O)Nc1ccc(F)cc1)C(=O)COc1ccc(C(=O)c2ccccc2)cc1	none (no result: ERa coact pot, ERa coact inh, ERb SRC1 inh)
N#Cc1nc(-c2ccc(OCc3ccccc3)cc2)oc1N1CCOCC1	none
O=C1c2ccccc2C2NC(=O)C3(CCCCC3)N12 (centres undefined)	none
COc1ccccc1OCC(=O)Nc1nc(-c2ccc(S(=O)(=O)N3CCOCC3)cc2)cs1	ERa coact pot 217[fluorescence artefact?] (no result: Mac1 fbg inh, CD11b adhes enh)
CCN(CC)S(=O)(=O)c1ccc(N=Nc2c(C)[nH]n(C(N)=S)c2=O)cc1	none (no result: Mac1 fbg inh, CD11b adhes enh)
Cc1cc(C)c(S(=O)(=O)NCc2ccncc2)c(C)c1	Mac1 fbg inh 83
COc1ccc(OC)c(NC(=O)CCN2CCCCCC2)c1	ERa coact inh 51[fluorescence artefact?] (no result: Mac1 fbg inh, CD11b adhes enh)
COc1ccccc1/C=c1\sc2nc(-c3ccco3)nn2c1=O	ERa coact inh 74, ERb SRC1 inh 67[fluorescence artefact?]
COc1ccc(-c2nnc(SC(C)C(=O)Nc3c(C)n(C)n(-c4ccccc4)c3=O)o2)cc1 (centres undefined)	none
O=C(COC(=O)c1ccc(S(=O)(=O)N2CCOCC2)cc1)Nc1nc(-c2ccccc2)cs1	none
O=C(Nc1ccc(Cc2ccncc2)cc1)C1CCC(N2C(=O)C3C4C=CC(C4)C3C2=O)CC1 (centres undefined)	none (no result: ERa coact pot, ERa coact inh, ERb SRC1 inh)
CCOC(=O)c1c(NC(C)=O)sc2c(O)c(CN3CCN(CC)CC3)ccc12	ERa coact inh 54[fluorescence artefact?]
O=S(=O)(NCCc1csc(-c2cccnc2)n1)c1ccc(Cl)s1	ERa coact inh 82.8
CC(=O)C1=C(O)C(=O)N(c2nnn(C)n2)C1c1cccs1 (centres undefined)	ERb SRC1 inh 78.9[fluorescence artefact?]
CC(C(=O)O)n1c(C(F)(F)F)nc2ccccc21 (centres undefined)	none
Fc1ccc(NC(=S)Nc2ccc(F)c(Cl)c2)cc1Cl	Mac1 fbg inh 91.8 (no result: ERa coact pot, ERa coact inh, ERb SRC1 inh)
O=C(O)CC(NS(=O)(=O)c1cccc2nsnc12)c1ccc(F)cc1 (centres undefined)	Mac1 fbg inh 60
CCC1CCCCN1Cc1cc(OC)c(O)c([N+](=O)[O-])c1 (centres undefined)	none (no result: ERa coact pot, ERa coact inh, ERb SRC1 inh)
CCC(C)n1cnc2c(c1=O)c1nc3ccccc3nc1n2-c1ccc2c(c1)OCCO2 (centres undefined)	ERa coact pot 246
COC(=O)c1cc(NS(=O)(=O)c2ccc(N3CCC(C)CC3)c([N+](=O)[O-])c2)cc(C(=O)OC)c1	none (no result: ERa coact pot, ERa coact inh, ERb SRC1 inh)

Bioassay records: PubChem BioAssay, several laboratories
